From PubChem BioAssay AID1159580 (chemical genetic matrix, 2015)
Where “and” joins values, the source holds several entries; their conditions need not be identical. Equal entries are not always repeated. Screen size: about 5,500 compounds; about 2,000 (36%) were called active. Another 18% or so got no clear call; they are omitted. Rule as the data show it: active = normalized growth mostly below about 0.91 (no sharp cut-off); inconclusive = no clear call, values can overlap the other calls; inactive = mostly above about 0.92. The list shows a part of the results.

Test: chemical genetic growth profiling, strain panel (AID 1159580);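 also: tested at 20 µM; growth read once vehicle control cultures reached saturation at 30 °C; 1 = growth at the plate median or of vehicle wells; lower values mean less growth of the strain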
Conditions: S. cerevisiae deletion strains, growth OD

Measured: normalized growth

CC1(C)CC2C1CCC1(C)OC1CCC2(C)O (centres undefined)
inactive: locus YAL013W, strain DEP1, active compounds read low 1.02 | locus YAL021C, strain ccr4, active compounds read low 1.01 | locus YAL026C, strain drs2, active compounds read low 1.05 | locus YAL030W, strain snc1, active compounds read low 1.03 | locus YBL061C, strain skt5, active compounds read low 1.04 | locus YBR009C, strain hhf1, active compounds read low 1.06 | locus YBR021W, strain FUR4, active compounds read low 1.01 | locus YBR023C, strain chs3, active compounds read low 1.05 | locus YBR171W, strain sec66, active compounds read low 1.06 | locus YBR229C, strain ROT2, active compounds read low 1 | locus YBR231C, strain swc5, active compounds read low 1.04 | locus YBR279W, strain paf1, active compounds read low 1.03 | locus YCL011C, strain gbp2, active compounds read low 1.04 | locus YCL016C, strain dcc1, active compounds read low 1.03 | locus YCL029C, strain bik1, active compounds read low 1.03 | locus YCL061C, strain MRC1, active compounds read low 1.04 | locus YCL069W, strain vba3, active compounds read low 1.04 | locus YCR088W, strain abp1, active compounds read low 1.04 | locus YDL005C, strain med2, active compounds read low 1.03 | locus YDL035C, strain GPR1, active compounds read low 1.03 | locus YDL040C, strain nat1, active compounds read low 1.03 | locus YDL074C, strain BRE1, active compounds read low 1.07 | locus YDL101C, strain DUN1, active compounds read low 1.03 | locus YDL185W, strain tfp1, active compounds read low 1.01 | locus YDL192W, strain arf1, active compounds read low 1.03 | locus YDR001C, strain nth1, active compounds read low 1.03 | locus YDR069C, strain doa4, active compounds read low 1.06 | locus YDR101C, strain arx1, active compounds read low 0.987 | locus YDR137W, strain rgp1, active compounds read low 1.07 | locus YDR159W, strain sac3, active compounds read low 1.11 | locus YDR162C, strain NBP2, active compounds read low 1.06 | locus YDR195W, strain ref2 1.01 | locus YDR297W, strain sur2, active compounds read low 1.05 | locus YDR318W, strain mcm21, active compounds read low 1.04 | locus YDR334W, strain swr1, active compounds read low 1.04 | locus YDR335W, strain msn5, active compounds read low 1.04 | locus YDR388W, active compounds read low 1.02 | locus YDR392W, strain spt3, active compounds read low 1.01 | locus YDR502C, strain sam2, active compounds read low 1.06 | locus YEL003W, strain gim4, active compounds read low 1.04 | locus YEL037C, strain rad23, active compounds read low 1.03 | locus YEL061C, strain CIN8 (second series), active compounds read low 1.03 | locus YEL061C, strain CIN8, active compounds read low 1.02 | locus YER015W, strain faa2, active compounds read low 1.04 | locus YER016W, strain bim1, active compounds read low 1.04 | locus YER110C, active compounds read low 1.01 | locus YER111C, strain swi4, active compounds read low 1.03 | locus YER155C, strain BEM2 (second series), active compounds read low 1.07 | locus YER155C, strain BEM2, active compounds read low 1.03 | locus YER167W, strain BCK2, active compounds read low 1.01 | locus YFR010W, strain ubp6, active compounds read low 1.05 | locus YGL078C, strain dbp3, active compounds read low 1.02 | locus YGL086W, strain mad1, active compounds read low 1.02 | locus YGL167C, strain pmr1, active compounds read low 1.03 | locus YGL173C, strain kem1, active compounds read low 1.06 | locus YGL227W, strain vid30, active compounds read low 1.03 | locus YGL240W, strain doc1, active compounds read low 1.04 | locus YGL248W, strain PDE1, active compounds read low 1.05 | locus YGL253W, strain hxk2, active compounds read low 1.07 | locus YGR135W, strain pre9, active compounds read low 1.04 | locus YGR252W, strain gcn5, active compounds read low 1.17 | locus YHR013C, strain ard1, active compounds read low 1.05 | locus YHR027C, strain rpn1, active compounds read low 1.06 | locus YHR030C, strain SLT2, active compounds read low 1.02 | locus YHR079C, strain IRE1 (second series), active compounds read low 1.01 | locus YHR079C, strain IRE1, active compounds read low 1.04 | locus YHR094C, strain hxt1, active compounds read low 1.01 | locus YHR129C, strain ARP1, active compounds read low 1.02 | locus YHR142W, strain chs7, active compounds read low 1.06 | locus YHR200W, strain rpn10, active compounds read low 1.04 | locus YIL066C, strain RNR3, active compounds read low 1.02 | locus YIL073C, strain SPO22, active compounds read low 1.12 | locus YIL125W, strain kgd1, active compounds read low 1.01 | locus YIR030C, strain dcg1, active compounds read low 1.01 | locus YJL092W, strain hpr5, active compounds read low 1.04 | locus YJL095W, strain BCK1 (second series), active compounds read low 1.03 | locus YJL095W, strain BCK1, active compounds read low 1.08 and 1.04 | locus YJL115W, strain asf1, active compounds read low 1.04 | locus YJL129C, strain trk1, active compounds read low 1.08 | locus YJL134W, strain LCB3, active compounds read low 1.02 | locus YJL154C, strain vps35, active compounds read low 1.03 | locus YJL164C, strain tpk1, active compounds read low 1.04 | locus YJL166W, strain qcr8, active compounds read low 1.05 | locus YJL168C, strain set2, active compounds read low 1.02 | locus YJL187C, strain SWE1 (second series), active compounds read low 1.06 | locus YJL187C, strain SWE1, active compounds read low 1.05 | locus YJR043C, strain POL32, active compounds read low 1.04 | locus YJR066W, strain TOR1, active compounds read low 0.961 | locus YKL009W, strain mrt4, active compounds read low 1.01 | locus YKL068W, active compounds read low 1 | locus YKL085W, strain MDH1 (second series), active compounds read low 1 | locus YKL085W, strain MDH1, active compounds read low 1 | locus YKL160W, strain elf1, active compounds read low 1.02 | locus YKR001C, strain vps1, active compounds read low 1.1 | locus YKR026C, strain gcn3, active compounds read low 1.04 | locus YKR091W, strain srl3, active compounds read low 1.02 | locus YLL001W, strain dnm1, active compounds read low 1.01 | locus YLL026W, active compounds read low 1.04 | locus YLL041C, strain sdh2, active compounds read low 1.03 | locus YLR027C, strain aat2, active compounds read low 1.05 | locus YLR039C, strain RIC1, active compounds read low 1.2 | locus YLR058C, strain SHM2, active compounds read low 1.05 | locus YLR102C, strain apc9, active compounds read low 1.01 | locus YLR113W, strain HOG1, active compounds read low 1.03 | locus YLR221C, strain rsa3, active compounds read low 1.07 | locus YLR258W, strain gsy2, active compounds read low 1.05 | locus YLR262C, strain YPT6 (second series), active compounds read low 1.06 | locus YLR268W, strain sec22, active compounds read low 1.04 | locus YLR320W, strain mms22, active compounds read low 1.07 | locus YLR342W, strain FKS1 (second series), active compounds read low 1.09 | locus YLR342W, strain FKS1, active compounds read low 1.05 | locus YLR357W, strain rsc2, active compounds read low 1.07 | locus YLR370C, strain arc18, active compounds read low 1.04 | locus YLR371W, strain rom2, active compounds read low 0.999 | locus YLR384C, strain iki3, active compounds read low 1.05 | locus YLR418C, strain cdc73, active compounds read low 1.11 | locus YML016C, strain PPZ1, active compounds read low 1.01 | locus YML032C, strain rad52, active compounds read low 1.04 | locus YML120C, strain ndi1, active compounds read low 1.03 | locus YML124C, strain tub3, active compounds read low 0.999 | locus YMR058W, strain fet3, active compounds read low 1.05 | locus YMR078C, strain ctf18, active compounds read low 1.01 | locus YMR125W, strain sto1, active compounds read low 1.05 | locus YMR129W, active compounds read low 1.02 | locus YMR205C, strain PFK2, active compounds read low 1.06 | locus YMR223W, strain ubp8, active compounds read low 1.05 | locus YMR231W, strain pep5, active compounds read low 1.04 | locus YMR263W, strain SAP30, active compounds read low 1.02 | locus YMR307W, strain GAS1, active compounds read low 1.1 | locus YNL067W, strain RPL9B, active compounds read low 1.03 | locus YNL071W, strain lat1, active compounds read low 1.04 | locus YNL128W, strain TEP1, active compounds read low 1.04 | locus YNL153C, strain GIM3, active compounds read low 1.05 | locus YNL183C, strain NPR1, active compounds read low 0.975 | locus YNL209W, strain ssb2, active compounds read low 1.03 | locus YNL233W, strain BNI4, active compounds read low 1.07 | locus YNL248C, strain rpa49, active compounds read low 1.05 | locus YNL250W, strain rad50, active compounds read low 1.04 | locus YNL271C, strain bni1, active compounds read low 1.03 | locus YNL298W, strain CLA4, active compounds read low 1.01 | locus YNL307C, strain MCK1, active compounds read low 1.01 | locus YNL322C, strain KRE1 (second series), active compounds read low 1.04 | locus YNL322C, strain KRE1, active compounds read low 1.02 | locus YNR049C, strain mso1, active compounds read low 1.04 | locus YNR052C, strain pop2, active compounds read low 1.03 | locus YOL006C, strain TOP1, active compounds read low 1.19 | locus YOL012C, strain htz1 1 | locus YOL147C, strain pex11, active compounds read low 1.02 | locus YOR001W, strain rrp6, active compounds read low 1.08 | locus YOR061W, strain CKA2, active compounds read low 1.02 | locus YOR069W, strain VPS5, active compounds read low 1.02 | locus YOR070C, strain gyp1, active compounds read low 1.05 | locus YOR080W, strain dia2, active compounds read low 1.03 | locus YOR083W, strain WHI5, active compounds read low 1.03 | locus YOR106W, strain vam3, active compounds read low 1.04 | locus YOR136W, strain idh2, active compounds read low 1 | locus YOR144C, strain elg1, active compounds read low 1.01 | locus YOR184W, strain ser1, active compounds read low 1.05 | locus YOR231W, strain MKK1, active compounds read low 1.05 | locus YOR265W, strain rbl2, active compounds read low 1.04 | locus YOR270C, strain vph1, active compounds read low 1.14 | locus YOR290C, strain snf2, active compounds read low 1.04 | locus YOR316C, strain cot1, active compounds read low 1 | locus YPL051W, strain arl3, active compounds read low 1.05 | locus YPL055C, strain LGE1, active compounds read low 1.06 | locus YPL078C, strain atp4, active compounds read low 1.02 | locus YPL106C, strain sse1, active compounds read low 1.02 | locus YPL240C, strain hsp82, active compounds read low 1.03 | locus YPL256C, strain CLN2, active compounds read low 1.04 | locus YPR119W, strain clb2, active compounds read low 1.02 | locus YPR141C, strain kar3, active compounds read low 0.991 | locus YPR163C, strain tif3, active compounds read low 1.04 | locus YPR167C, strain met16, active compounds read low 1 | strain wtn01, active compounds read low 1.04
